Laboratory results as given in PubChem BioAssay (Tox21).
Values joined by “and” are separate entries in the source; they are usually repeats but may differ in a detail not shown here. Identical values can stand only once. Records with an inconclusive call do not appear. Active and inactive are the calls of the source. Unless noted, calls come from the whole dose curve; as a rule, active = well fitted curve in the direction sought with a large enough effect in the repeat runs; inconclusive = weak or mixed curves; inactive = no such curve, though single readings can be large; an effect the other way counts as inactive or inconclusive.

Assays:
[1] = qHTS assay to identify small molecule agonists of the androgen receptor (AR) signaling pathway in the presence of an antagonist - cell viability counter screen (AID 1259379); note: nearly all actives have a fitted effect of over 25% in size; note: potency is the fitted concentration of half-maximal effect;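 for activity change, negative = cytotoxicity: MDA-kb2 human breast cancer cells carrying an MMTV luciferase reporter; series mostly up to about 92 µM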
Summary of the method: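 Fluorescence from CellTiter-Fluor, added after 15 hr and read 1 hr later, gave cell viability. Cells were MDA-kb2 exposed to compounds (15 concentrations) in the presence of 3.0uM nilutamide at 37C, 0% CO2.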

[2] = qHTS assay to identify small molecule agonists of the estrogen receptor beta (ER-beta) signaling pathway - cell viability counter screen (AID 1259380); note: nearly all actives have a fitted effect of over 30% in size; note: potency is the fitted concentration of half-maximal effect
Summary of the method: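 Same-well viability counter screen. Cells: ER-beta-UAS-bla HEK293T, plated 6 hr before compound, in 2% charcoal-stripped FBS. Compound exposure 16 hr, 37C; viability by CellTiter-Glo luminescence after 30 min at room temperature.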

[3] = biological target: Androgen receptor (Homo sapiens) (UniProt P10275); experiment: qHTS assay to identify small molecule agonists of the androgen receptor (AR) signaling pathway in the presence of an antagonist (AID 1259381; calls by dose curve; note: nearly all actives have a fitted effect of over 15% in size)
Chain of Androgen receptor (Homo sapiens) (P10275 whole entry, looked up): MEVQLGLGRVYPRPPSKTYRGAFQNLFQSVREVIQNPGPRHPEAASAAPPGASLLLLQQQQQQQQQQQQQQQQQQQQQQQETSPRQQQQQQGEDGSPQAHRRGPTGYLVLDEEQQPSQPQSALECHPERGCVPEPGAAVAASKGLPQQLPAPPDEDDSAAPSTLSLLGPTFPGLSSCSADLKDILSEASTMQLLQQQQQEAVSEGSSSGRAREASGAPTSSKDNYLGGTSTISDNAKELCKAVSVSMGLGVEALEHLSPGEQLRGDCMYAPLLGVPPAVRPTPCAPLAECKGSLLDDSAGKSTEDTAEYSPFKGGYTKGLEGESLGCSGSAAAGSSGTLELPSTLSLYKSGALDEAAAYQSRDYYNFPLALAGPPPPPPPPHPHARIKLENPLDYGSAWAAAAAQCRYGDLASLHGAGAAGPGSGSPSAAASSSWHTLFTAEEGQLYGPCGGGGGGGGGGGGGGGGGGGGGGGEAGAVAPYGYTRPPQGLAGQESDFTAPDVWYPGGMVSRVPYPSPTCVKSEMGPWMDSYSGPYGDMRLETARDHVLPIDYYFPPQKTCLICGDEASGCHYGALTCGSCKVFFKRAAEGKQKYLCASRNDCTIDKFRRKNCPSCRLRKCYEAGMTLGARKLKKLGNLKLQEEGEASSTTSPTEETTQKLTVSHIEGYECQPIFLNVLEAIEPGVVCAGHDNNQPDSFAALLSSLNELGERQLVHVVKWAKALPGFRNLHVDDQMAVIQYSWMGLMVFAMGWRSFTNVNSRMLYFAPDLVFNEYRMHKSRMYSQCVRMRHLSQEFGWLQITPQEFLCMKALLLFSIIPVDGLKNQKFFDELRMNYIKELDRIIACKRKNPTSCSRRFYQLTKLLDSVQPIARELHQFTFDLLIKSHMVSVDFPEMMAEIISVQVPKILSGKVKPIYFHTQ
Summary of the method: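 Cells are MDA-kb2 (human breast carcinoma, MMTV-luc, AR/GR responsive). Nilutamide is present at 3.0uM final throughout; compounds are added at 15 concentrations and incubated 16hr at 37C before ONE-Glo luminescence detection.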

[4] = qHTS assay to identify small molecule antagonists of the estrogen receptor beta (ER-beta) signaling pathway - cell viability counter screen (AID 1259382); note: nearly all actives have a fitted effect of over 55% in size; note: potency is the fitted concentration of half-maximal effect;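 for activity change, negative = cytotoxicity: HEK293T cells carrying ER-beta-UAS-bla reporter stimulated with estradiol; series mostly up to about 92 µM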
Summary of the method: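 Following a 6 hr plating period, HEK293T cells carrying a UAS-driven beta-lactamase reporter under ER-beta control received compounds and 1nM E2 (final). After 16 hr at 37C and 2 hr substrate loading, CellTiter-Glo luminescence indicated viability.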

[5] = biological target: Estrogen receptor (Homo sapiens) (UniProt P03372); experiment: qHTS assay to identify small molecule agonists of the estrogen receptor alpha (ER-alpha) signaling pathway in the presence of an antagonist (AID 1259383; calls by dose curve; note: nearly all actives have a fitted effect of over 15% in size; note: potency is the fitted concentration of half-maximal effect; for activation: top concentration of the series differs between compounds)
Chain of Estrogen receptor (Homo sapiens) (P03372 whole entry, looked up): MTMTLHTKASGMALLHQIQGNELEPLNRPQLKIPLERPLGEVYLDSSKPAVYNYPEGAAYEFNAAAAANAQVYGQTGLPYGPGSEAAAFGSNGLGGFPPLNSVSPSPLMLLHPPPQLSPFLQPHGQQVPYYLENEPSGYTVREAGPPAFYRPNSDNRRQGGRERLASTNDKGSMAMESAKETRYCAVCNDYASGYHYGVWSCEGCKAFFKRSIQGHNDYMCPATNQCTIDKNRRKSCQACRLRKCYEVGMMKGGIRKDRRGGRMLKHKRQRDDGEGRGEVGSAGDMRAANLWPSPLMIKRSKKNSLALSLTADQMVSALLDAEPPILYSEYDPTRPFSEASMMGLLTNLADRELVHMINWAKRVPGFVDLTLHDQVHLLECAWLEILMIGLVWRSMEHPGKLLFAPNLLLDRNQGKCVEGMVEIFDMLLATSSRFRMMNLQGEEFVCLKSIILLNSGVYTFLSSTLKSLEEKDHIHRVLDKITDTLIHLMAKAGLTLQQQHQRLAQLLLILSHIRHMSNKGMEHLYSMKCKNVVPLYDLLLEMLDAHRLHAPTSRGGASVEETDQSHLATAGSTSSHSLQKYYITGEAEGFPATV
Summary of the method: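 Cells are hormone-deprived for 5 days (charcoal-stripped FBS, no phenol red), plated for 24hr, spiked with 10.0nM ICI-182,780, then dosed at 15 concentrations. After 22hr at 37C, ONE-Glo luminescence reports ERE-luciferase activity.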

[6] = qHTS assay to identify small molecule agonists of the estrogen receptor alpha (ER-alpha) signaling pathway in the presence of an antagonist - cell viability counter screen (AID 1259386);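 note: cells exposed to compounds for 22 h at 37 °C before the viability read; nearly all actives have a fitted effect of over 30% in size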; note: potency is the fitted concentration of half-maximal effect; for activity change, negative = cytotoxicity: series mostly up to about 92 µM
Summary of the method: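 Cells are starved of estrogens for 5 days in charcoal-stripped serum, seeded for 24hr and co-treated with ICI-182,780 (10.0nM final) and test compounds. After 22hr at 37C, viability is read as CellTiter-Fluor fluorescence.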

[7] = biological target: Progesterone receptor (Homo sapiens) (UniProt P06401); experiment: qHTS assay to identify small molecule antagonists of the progesterone receptor (PR) signaling pathway (AID 1346795; active = well fitted inhibition curve with a large enough effect in the signal ratio in the repeat runs, not every such curve was filed as active; the % refers to the signal ratio; note: potency is the fitted concentration of half-maximal effect)
Chain of Progesterone receptor (Homo sapiens) (P06401 whole entry, looked up): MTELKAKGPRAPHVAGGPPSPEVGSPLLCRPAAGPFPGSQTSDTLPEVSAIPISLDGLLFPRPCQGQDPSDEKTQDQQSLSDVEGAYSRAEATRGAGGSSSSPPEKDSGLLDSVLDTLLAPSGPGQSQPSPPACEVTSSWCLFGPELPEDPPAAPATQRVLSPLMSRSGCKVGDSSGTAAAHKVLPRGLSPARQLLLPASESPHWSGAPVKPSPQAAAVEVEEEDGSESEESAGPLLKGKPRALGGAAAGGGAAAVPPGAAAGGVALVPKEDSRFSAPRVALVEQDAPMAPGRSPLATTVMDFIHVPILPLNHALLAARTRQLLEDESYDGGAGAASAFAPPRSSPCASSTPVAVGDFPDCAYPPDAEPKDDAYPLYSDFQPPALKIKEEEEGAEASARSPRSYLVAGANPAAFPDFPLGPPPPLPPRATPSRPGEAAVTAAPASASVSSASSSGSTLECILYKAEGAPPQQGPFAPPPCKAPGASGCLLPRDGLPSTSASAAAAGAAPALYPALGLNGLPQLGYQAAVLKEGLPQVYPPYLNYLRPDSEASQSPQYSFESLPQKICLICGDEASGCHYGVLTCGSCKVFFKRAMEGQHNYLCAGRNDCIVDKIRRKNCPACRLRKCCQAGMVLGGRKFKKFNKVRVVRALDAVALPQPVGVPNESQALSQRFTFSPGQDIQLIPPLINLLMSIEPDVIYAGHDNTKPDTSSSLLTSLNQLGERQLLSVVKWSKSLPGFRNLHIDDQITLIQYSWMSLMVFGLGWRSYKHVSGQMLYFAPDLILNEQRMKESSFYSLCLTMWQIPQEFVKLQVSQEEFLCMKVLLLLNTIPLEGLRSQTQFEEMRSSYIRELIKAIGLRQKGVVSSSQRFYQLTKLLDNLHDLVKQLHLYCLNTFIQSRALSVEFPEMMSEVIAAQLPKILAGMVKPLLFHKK
Summary of the method: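 Screening used a GripTite HEK293T line with PR-responsive UAS-beta-lactamase. Cells were challenged with compound in the presence of 1 nM R5020 final for 16 hr at 37C; B/G FRET substrate, 2 hr room temperature, fluorescence.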

[8] = qHTS assay to identify small molecule antagonists of the progesterone receptor (PR) signaling pathway - cell viability counter screen (AID 1346798); note: nearly all actives have a fitted effect of over 50% in size; note: potency is the fitted concentration of half-maximal effect; for activity change, negative = cytotoxicity: series mostly up to about 92 µM
Summary of the method: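 Measures cytotoxicity in parallel with the PR antagonist reporter read: HEK293T PR-UAS-bla cells get compound and R5020 for 16 hr, and remaining viable cells are quantified by CellTiter-Glo luminescence.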

[9] = qHTS assay to identify small molecule agonists of the progesterone receptor (PR) signaling pathway - cell viability counter screen (AID 1346799; calls by dose curve; note: nearly all actives have a fitted effect of over 45% in size; note: potency is the fitted concentration of half-maximal effect)
Summary of the method: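 Using the same plates as the PR reporter screen, HEK293T PR-UAS-bla cells received compounds for 16 hr at 37C and were then lysed with CellTiter-Glo; luminescence was read 30 min later at room temperature.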

[10] = qHTS assay to identify small molecule antagonists of the TGF-beta/Smad signaling pathway - cell viability counter screen (AID 1346824); note: nearly all actives have a fitted effect of over 50% in size; note: potency is the fitted concentration of half-maximal effect
Summary of the method: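 Cytotoxicity counter-screen run in the same wells as the beta-lactamase Smad reporter read: CellTiter-Glo luminescence after 30 min at room temperature. HEK 293T SBE-bla cells had 5 hr compound exposure at 37 C with TGF-beta1 (0.25 ng/mL stock).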

[11] = qHTS assay to identify small molecule agonists of the TGF-beta/Smad signaling pathway - cell viability counter screen (AID 1346829); note: nearly all actives have a fitted effect of over 45% in size; note: potency is the fitted concentration of half-maximal effect; for activity change, negative = cytotoxicity: top concentration of the series differs between compounds
Summary of the method: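 Luminescence from CellTiter-Glo, read after a 30 min room-temperature incubation, gives cell viability of SBE-bla HEK 293T cells treated 5 hr with compounds at 37 C.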

[12] = qHTS assay to identify small molecule agonists of the TGF-beta/Smad signaling pathway (AID 1346859; active = well fitted activation curve with a large enough effect in the signal ratio in the repeat runs, not every such curve was filed as active; the % refers to the signal ratio; note: series mostly up to about 77 µM)
Summary of the method: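 Beta-lactamase reporter activity downstream of Smad binding elements was measured in stably transfected HEK 293T cells; compounds were incubated for 5 hr, substrate for 2 hr at room temperature.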

[13] = Human pregnane X receptor (PXR) small molecule agonists, qHTS cell viability counter screen (AID 1346977); note: nearly all actives have a fitted effect of over 50% in size; note: potency is the fitted concentration of half-maximal effect
Summary of the method: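 After a 5hr pre-incubation, PXR-Luc HepG2 cells received compounds plus positive control in DMSO and were kept 24hr at 37C. Cell viability was quantified by fluorescence from CellTiter-Fluor added for the final hour.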

[14] = biological target: Estrogen receptor beta (Homo sapiens) (UniProt Q92731); experiment: qHTS assay to identify small molecule antagonists of the estrogen receptor beta (ER-beta) signaling pathway (AID 1259378; active = well fitted inhibition curve with a large enough effect in the signal ratio in the repeat runs, not every such curve was filed as active; the % refers to the signal ratio; note: potency is the fitted concentration of half-maximal effect)
Chain of Estrogen receptor beta (Homo sapiens) (Q92731 whole entry, looked up): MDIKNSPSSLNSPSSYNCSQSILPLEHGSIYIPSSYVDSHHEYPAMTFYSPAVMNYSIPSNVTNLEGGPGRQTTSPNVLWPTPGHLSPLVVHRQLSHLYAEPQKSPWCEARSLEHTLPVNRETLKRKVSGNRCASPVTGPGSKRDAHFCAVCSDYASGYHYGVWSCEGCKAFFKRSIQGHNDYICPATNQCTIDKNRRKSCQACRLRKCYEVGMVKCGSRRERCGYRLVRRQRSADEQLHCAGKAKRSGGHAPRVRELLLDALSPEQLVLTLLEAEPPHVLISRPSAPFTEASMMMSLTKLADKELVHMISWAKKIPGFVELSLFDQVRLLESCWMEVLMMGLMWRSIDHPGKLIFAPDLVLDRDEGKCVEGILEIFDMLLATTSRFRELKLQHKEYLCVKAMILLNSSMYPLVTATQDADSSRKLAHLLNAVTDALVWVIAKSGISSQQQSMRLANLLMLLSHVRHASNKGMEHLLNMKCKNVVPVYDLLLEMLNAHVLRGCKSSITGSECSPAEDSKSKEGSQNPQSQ
Summary of the method: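 Antagonist mode: compounds added to beta-lactamase reporter HEK293T ER-beta-UAS cells stimulated with E2 (1nM final), 16 hr at 37C. LiveBLAzer B/G FRET substrate, 2 hours room temperature, fluorescence read-out.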

[15] = qHTS assay to identify small molecule agonists or antagonists of the thyroid stimulating hormone receptor (TSHR) signaling pathway - wild type cell line counter screen (AID 1259384; calls by dose curve)
Summary of the method: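 Counter screen in untransfected Hek293: compounds (15-point titration, triplicate) plus phosphodiesterase inhibitor Ro20-1724 added after 18 h plating; 30 min RT. Intracellular cAMP via competitive d2/cryptate immunoassay, 1 h incubation.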

[16] = biological target: Thyrotropin receptor (Homo sapiens) (UniProt P16473); experiment: qHTS assay to identify small molecule antagonists of the thyroid stimulating hormone receptor (TSHR) signaling pathway (AID 1259385; calls by dose curve; note: nearly all actives have a fitted effect of over 20% in size; note: potency is the fitted concentration of half-maximal effect)
Chain of Thyrotropin receptor (Homo sapiens) (P16473 whole entry, looked up): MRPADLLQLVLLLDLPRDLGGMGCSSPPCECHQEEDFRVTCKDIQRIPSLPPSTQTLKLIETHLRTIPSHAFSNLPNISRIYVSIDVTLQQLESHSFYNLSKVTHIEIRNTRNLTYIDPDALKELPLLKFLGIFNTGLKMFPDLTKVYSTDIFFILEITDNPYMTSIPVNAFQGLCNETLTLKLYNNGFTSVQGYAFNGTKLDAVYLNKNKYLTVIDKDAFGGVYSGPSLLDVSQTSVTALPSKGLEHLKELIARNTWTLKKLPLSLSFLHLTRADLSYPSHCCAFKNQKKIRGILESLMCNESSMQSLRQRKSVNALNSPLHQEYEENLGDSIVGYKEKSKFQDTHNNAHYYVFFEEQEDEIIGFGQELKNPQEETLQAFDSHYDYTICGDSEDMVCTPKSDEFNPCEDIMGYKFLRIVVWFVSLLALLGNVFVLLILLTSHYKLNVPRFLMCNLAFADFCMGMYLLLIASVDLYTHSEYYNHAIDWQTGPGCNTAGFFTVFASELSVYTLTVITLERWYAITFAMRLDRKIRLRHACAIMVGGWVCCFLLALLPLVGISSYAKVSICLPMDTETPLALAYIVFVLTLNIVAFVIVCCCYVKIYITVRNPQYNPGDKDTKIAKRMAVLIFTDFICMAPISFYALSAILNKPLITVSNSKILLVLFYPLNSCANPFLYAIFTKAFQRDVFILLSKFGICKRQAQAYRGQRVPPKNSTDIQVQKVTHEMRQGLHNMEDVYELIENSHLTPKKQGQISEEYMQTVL
Summary of the method: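 Antagonist mode: compound-treated TSHR-expressing HEK293 cells were stimulated with 1.5 ng/mL TSH (final) in presence of Ro20-1724 for 30 min at RT. HTRF cAMP detection after 1 h; each compound tested at 15 concentrations, triplicate.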

[17] = biological target: Progesterone receptor (Homo sapiens) (UniProt P06401); experiment: qHTS assay to identify small molecule agonists of the progesterone receptor (PR) signaling pathway (AID 1346784; calls by dose curve; note: nearly all actives have a fitted effect of over 30% in size)
Summary of the method: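 Seed PR-UAS-bla HEK 293T cells (2% charcoal-stripped FBS), incubate 6 hr at 37C; add compounds in DMSO, 16 hr at 37C; add LiveBLAzer B/G substrate, 2 hr RT; read fluorescence intensity.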

[18] = biological target: Thyrotropin-releasing hormone receptor (Homo sapiens) (UniProt P34981); experiment: qHTS assay to identify small molecule antagonists of the thyrotropin-releasing hormone receptor (TRHR) signaling pathway (AID 1346877; active = well fitted inhibition curve with a large enough effect in the repeat runs, not every such curve was filed as active; note: potency is the fitted concentration of half-maximal effect)
Chain of Thyrotropin-releasing hormone receptor (Homo sapiens) (P34981 whole entry, looked up): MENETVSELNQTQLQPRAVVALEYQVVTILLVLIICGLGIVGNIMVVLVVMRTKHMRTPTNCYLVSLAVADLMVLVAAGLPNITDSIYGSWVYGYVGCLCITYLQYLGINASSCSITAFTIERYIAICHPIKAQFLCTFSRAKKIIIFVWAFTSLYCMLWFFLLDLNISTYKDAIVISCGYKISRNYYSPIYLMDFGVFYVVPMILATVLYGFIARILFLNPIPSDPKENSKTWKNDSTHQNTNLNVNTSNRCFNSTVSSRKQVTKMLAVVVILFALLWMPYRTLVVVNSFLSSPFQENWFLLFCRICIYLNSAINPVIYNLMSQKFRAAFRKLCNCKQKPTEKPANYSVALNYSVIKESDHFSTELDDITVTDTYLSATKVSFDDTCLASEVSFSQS
Summary of the method: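 Cells (TRHR-HEK293) are plated and kept 18 h at 37 °C/5% CO2. A calcium-sensitive dye is added for 2 h, compound follows for 5 min at room temperature, and TRH is then given at 1 nM final.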

[19] = biological target: Thyrotropin-releasing hormone receptor (Homo sapiens) (UniProt P34981); experiment: qHTS assay to identify small molecule agonists of the thyrotropin-releasing hormone receptor (TRHR) signaling pathway (AID 1346891; calls by dose curve; note: potency is the fitted concentration of half-maximal effect;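 for activation: HEK293 cells expressing TRHR with calcium dye readout; series mostly up to about 58 µM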)
Summary of the method: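 Overnight-plated (18 h, 37 °C, 5% CO2) TRHR-Hek293 cells; 2 h calcium dye at 37 °C; compound in DMSO; 3-min kinetic fluorescence read.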
% is set by controls: 0 for no effect and ±100 for the full control effect.

N#C/C=C/c1ccccc1
inactive: Potency [1] | Potency [2] | Potency [3] | Potency [4] | Potency [5] | Potency [6] | Potency [7] | Potency [8] | Potency [9] | Potency [10] | Potency [11] | outcome [12] | Potency [13]

CC(C)(C)OO
inactive: Potency [14] | Potency [1] | Potency [2] | Potency [3] | Potency [4] | outcome [15] | Potency [16] | Potency [6] | Potency [17] | Potency [7] | Potency [8] | Potency [9] | Potency [10] | Potency [11] | outcome [12] | Potency [18] | Potency [19] | Potency [13]

Cc1cc(N=Nc2ccccc2C)ccc1N
active: Potency [14] 19.3 µM | Potency [1] 30.6 µM and 34.4 µM | Potency [2] 27.3 µM | Potency [4] 54.5 µM | Potency [6] 27.3 µM | Potency [7] 12.2 µM | Potency [13] 4.47 µM and 6.86 µM
inactive: Potency [3] | outcome [15] | Potency [17] | Potency [8] | Potency [10] | Potency [11] | outcome [12] | Potency [18] | Potency [19]

C[C@H]1CC[C@@H]2[C@@H](C)[C@H]3[C@H](C[C@H]4[C@@H]5CC=C6CC(O[C@@H]7O[C@H](CO)[C@H](O)[C@H](O[C@@H]8O[C@H](CO)[C@@H](O)[C@H](O)[C@H]8O)[C@H]7O[C@H]7O[C@@H](C)[C@H](O)[C@@H](O)[C@H]7O)CC[C@]6(C)[C@H]5CC[C@]34C)N2C1 (stereo partly specified)
active: Potency [1] 22.4 µM | Potency [2] 15.8 µM | Potency [4] 25.1 µM | Potency [6] 28.2 µM | Potency [9] 22.4 µM | Potency [10] 12.7 µM | Potency [11] 12.7 µM | Potency [18] 7.82 µM | Potency [19] 8.99 µM | Potency [13] 11.2 µM
inactive: Potency [5] | outcome [15]

O=[N+]([O-])c1cc(C(F)(F)F)c(Cl)c([N+](=O)[O-])c1Cl
inactive: Potency [5] | outcome [15] | Potency [18] | Potency [19]
active: Potency [1] 27.3 µM | Potency [2] 27.3 µM | Potency [4] 30.6 µM | Potency [16] 61.1 µM | Potency [6] 54.5 µM | Potency [8] 54.5 µM | Potency [10] 49 µM | Potency [11] 49 µM | Potency [13] 27.3 µM

Oc1ccc(C2(c3ccc(O)cc3)c3ccccc3-c3ccccc32)cc1
inactive: Potency [5] | outcome [15] | Potency [16] | Potency [10] | outcome [12] | Potency [18] | Potency [19]
active: Potency [1] 34.4 µM | Potency [2] 48.6 µM | Potency [4] 61.1 µM

C[CH2][Hg][N]1C(=O)C2C(C1=O)C1(Cl)C(Cl)=C(Cl)C2(Cl)C1(Cl)Cl (stereo unspecified)
active: Potency [1] 13 µM | Potency [2] 9.2 µM | Potency [4] 11.6 µM | Potency [16] 14.6 µM
inactive: activation [3] -7.84% [at 19 µM] | cAMP activity change [15] 11% [at 18.9 µM] | activity change, negative = cytotoxicity [11] 0.501% [at 15.8 µM]

CCCCCCCCCCCCCC[P+](CCCCCC)(CCCCCC)CCCCCC (tested in a mixture with another compound)
active: Potency [1] 8.63 µM | Potency [2] 24.3 µM | Potency [4] 27.3 µM | Potency [6] 17.2 µM | Potency [8] 30.6 µM | Potency [9] 27.3 µM | Potency [11] 49 µM | Potency [13] 3.86 µM
inactive: Potency [5] | outcome [15]

CC(C)CCCCCCCOP(=O)(Oc1ccccc1)Oc1ccccc1
inactive: Potency [1] | Potency [2] | Potency [4] | Potency [5] | outcome [15] | Potency [16] | Potency [6] | Potency [17] | Potency [9] | Potency [10] | Potency [11] | outcome [12] | Potency [18] | Potency [19] | Potency [13]
active: Potency [7] 24.5 µM

COP(N)(=S)OC
inactive: Potency [1] | Potency [2] | Potency [4] | Potency [5] | outcome [15] | Potency [16] | Potency [6] | Potency [17] | Potency [7] | Potency [9] | Potency [10] | Potency [11] | outcome [12] | Potency [13]

Clc1ccc(-c2ccc(Cl)c(Cl)c2Cl)c(Cl)c1Cl
inactive: Potency [1] | Potency [4] | Potency [5] | outcome [15] | Potency [6] | Potency [17] | Potency [10] | Potency [11] | Potency [18] | Potency [19] | Potency [13]
active: Potency [2] 58.2 µM | Potency [16] 58.2 µM | Potency [9] 41.2 µM

CCOCn1c(-c2ccc(Cl)cc2)c(C#N)c(Br)c1C(F)(F)F
active: Potency [1] 6.86 µM | Potency [2] 27.3 µM | Potency [4] 34.4 µM | Potency [6] 8.63 µM | Potency [9] 12.2 µM | Potency [13] 0.864 µM
inactive: Potency [5] | outcome [15] | Potency [18] | Potency [19]

CC(C)C(=O)Cl
inactive: Potency [1] | Potency [2] | Potency [3] | Potency [4] | outcome [15] | Potency [16] | Potency [6] | Potency [17] | Potency [7] | Potency [8] | Potency [9] | Potency [10] | Potency [11] | outcome [12] | Potency [18] | Potency [19] | Potency [13]

CCC[CH2][Sn]([CH2]CCC)([CH2]CCC)[O]C(=O)c1ccccc1
active: Potency [1] 1.72 µM | Potency [2] 1.54 µM | Potency [4] 1.93 µM | Potency [16] 17.2 µM | Potency [6] 10.9 µM | Potency [8] 2.17 µM | Potency [9] 2.43 µM | Potency [10] 3.47 µM | Potency [11] 2.45 µM | Potency [13] 1.22 µM
inactive: Potency [5]

CCCCCCCCc1ccc(O)cc1
active: Potency [2] 15.4 µM | Potency [7] 20.4 µM | Potency [13] 54.8 µM
inactive: Potency [1] | Potency [3] | outcome [15] | Potency [16] | Potency [10] | Potency [11] | outcome [12]

CC(=O)Nc1ccc2c(c1)Cc1ccccc1-2
inactive: Potency [1] | Potency [2] | Potency [4] | outcome [15] | Potency [16] | Potency [6] | Potency [17] | Potency [8] | Potency [10] | Potency [11] | outcome [12] | Potency [18] | Potency [19] | Potency [13]
active: Potency [5] 8.77 µM
